# PubChem BioAssay AID1159580 (chemical genetic matrix, 2015)
# Screen size: about 5,500 compounds; about 2,000 (36%) were called active. Inconclusive results (about 18%) are left out. The list shows a part of the results. Unmarked numbers belong to inactive results. Cut-off read from the data, not from the text of the source: active = normalized growth mostly below about 0.91 (no sharp cut-off); inconclusive = no clear call, values can overlap the other calls; inactive = mostly above about 0.92.
# Test: chemical genetic growth profiling, strain panel (AID 1159580);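 note: tested at 20 µM; growth read once vehicle control cultures reached saturation at 30 °C; 1 = growth at the plate median or of vehicle wells; lower values mean less growth of the strain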
# Conditions: S. cerevisiae deletion strains, growth OD
# [1] = locus YAR019C, strain CDC15, active compounds read low
# [2] = locus YBL105C, strain PKC1, active compounds read low
# [3] = locus YBR135W, strain CKS1, active compounds read low
# [4] = locus YBR136W, strain MEC1, active compounds read low
# [5] = locus YBR160W, strain CDC28, active compounds read low
# [6] = locus YDL017W, strain CDC7, active compounds read low
# [7] = locus YDL028C, strain MPS1, active compounds read low
# [8] = locus YDL101C, strain DUN1, active compounds read low
# [9] = locus YDL108W, strain KIN28, active compounds read low
# [10] = locus YDL132W, strain cdc53, active compounds read low
# [11] = locus YDL214C, strain PRR2, active compounds read low
# [12] = locus YDR052C, strain DBF4, active compounds read low
# [13] = locus YDR054C, strain cdc34, active compounds read low
# [14] = locus YDR226W, strain ADK1, active compounds read low
# [15] = locus YDR477W, strain SNF1, active compounds read low
# [16] = locus YER123W, strain YCK3, active compounds read low
# [17] = locus YER133W, strain GLC7, active compounds read low
# [18] = locus YFL009W, strain cdc4, active compounds read low
# [19] = locus YFL029C, strain CAK1, active compounds read low
# [20] = locus YFR003C, strain YPI1, active compounds read low
# [21] = locus YFR019W, strain FAB1, active compounds read low
# [22] = locus YFR028C, strain CDC14, active compounds read low
# [23] = locus YGR040W, strain KSS1, active compounds read low
# [24] = locus YGR052W, strain FMP48, active compounds read low
# [25] = locus YGR092W, strain DBF2, active compounds read low
# [26] = locus YHR030C, strain SLT2, active compounds read low
# [27] = locus YHR079C, strain IRE1, active compounds read low
# [28] = locus YHR082C, strain KSP1, active compounds read low
# [29] = locus YHR205W, strain SCH9, active compounds read low
# [30] = locus YIL147C, strain SLN1, active compounds read low
# [31] = locus YJL095W, strain BCK1, active compounds read low
# [32] = locus YJL128C, strain PBS2, active compounds read low
# [33] = locus YJL157C, strain FAR1, active compounds read low
# [34] = locus YJR016C, strain ILV3, active compounds read low
# [35] = locus YJR066W, strain TOR1 (second series), active compounds read low
# [36] = locus YJR066W, strain TOR1, active compounds read low
# [37] = locus YKL048C, strain ELM1, active compounds read low
# [38] = locus YKL067W, strain YNK1, active compounds read low
# [39] = locus YKL101W, strain HSL1, active compounds read low
# [40] = locus YKL193C, strain SDS22, active compounds read low
# [41] = locus YKL203C, strain TOR2, active compounds read low
# [42] = locus YLR113W, strain HOG1, active compounds read low
# [43] = locus YLR133W, strain CKI1, active compounds read low
# [44] = locus YLR403W, strain SFP1, active compounds read low
# [45] = locus YML070W, strain DAK1, active compounds read low
# [46] = locus YMR001C, strain CDC5, active compounds read low
# [47] = locus YMR205C, strain PFK2 (second series), active compounds read low
# [48] = locus YMR277W, strain FCP1, active compounds read low
# [49] = locus YNL006W, strain LST8, active compounds read low
# [50] = locus YNL020C, strain ARK1, active compounds read low
# [51] = locus YNL161W, strain CBK1, active compounds read low
# [52] = locus YNL183C, strain NPR1, active compounds read low
# [53] = locus YNL207W, strain RIO2, active compounds read low
# [54] = locus YNL222W, strain SSU72, active compounds read low
# [55] = locus YNL307C, strain MCK1 (second series), active compounds read low
# [56] = locus YOL078W, strain AVO1, active compounds read low
# [57] = locus YOL136C, strain PFK27, active compounds read low
# [58] = locus YOR061W, strain CKA2, active compounds read low
# [59] = locus YOR119C, strain RIO1, active compounds read low
# [60] = locus YOR231W, strain MKK1, active compounds read low
# [61] = locus YOR329C, strain SCD5, active compounds read low
# [62] = locus YPL031C, strain PHO85, active compounds read low
# [63] = locus YPL153C, strain RAD53, active compounds read low
# [64] = locus YPL204W, strain HRR25, active compounds read low
# [65] = locus YPL209C, strain IPL1, active compounds read low
# [66] = locus YPL256C, strain CLN2, active compounds read low
# [67] = locus YPR025C, strain CCL1, active compounds read low
# [68] = locus YPR106W, strain ISR1, active compounds read low
# [69] = locus YPR111W, strain DBF20, active compounds read low
# [70] = strain NNK1, active compounds read low
# [71] = strain TSCII, active compounds read low
compound,measurement,setting,value
CCNC(=S)N/N=C\c1cc(Cl)cc(Cl)c1O,normalized growth,[1],0.926
same,normalized growth,[2],0.938
same,normalized growth,[3],0.92
same,normalized growth,[4],0.931
same,normalized growth,[5],0.922
same,normalized growth,[6],0.925
same,normalized growth,[7],0.927
same,normalized growth,[8],0.923
same,normalized growth,[9],0.928
same,normalized growth,[10],0.948
same,normalized growth,[11],0.83
same,normalized growth,[12],0.929
same,normalized growth,[13],0.938
same,normalized growth,[14],0.941
same,normalized growth,[15],0.733
same,normalized growth,[16],0.577 (active)
same,normalized growth,[17],0.752
same,normalized growth,[18],0.911
same,normalized growth,[19],0.919
same,normalized growth,[20],0.937
same,normalized growth,[21],0.873
same,normalized growth,[22],0.947
same,normalized growth,[23],0.775
same,normalized growth,[24],0.709
same,normalized growth,[25],0.313 (active)
same,normalized growth,[26],0.446 (active)
same,normalized growth,[27],0.341 (active)
same,normalized growth,[28],0.699
same,normalized growth,[29],0.778
same,normalized growth,[30],0.923
same,normalized growth,[31],0.568
same,normalized growth,[32],0.925
same,normalized growth,[33],0.774
same,normalized growth,[34],0.93
same,normalized growth,[35],0.654
same,normalized growth,[36],0.509
same,normalized growth,[37],0.825
same,normalized growth,[38],0.875
same,normalized growth,[39],0.76
same,normalized growth,[40],0.908
same,normalized growth,[41],0.686 (active)
same,normalized growth,[42],0.706 (active)
same,normalized growth,[43],0.804
same,normalized growth,[44],0.746
same,normalized growth,[45],0.809
same,normalized growth,[46],0.923
same,normalized growth,[47],0.805
same,normalized growth,[48],0.916
same,normalized growth,[49],0.919
same,normalized growth,[50],0.749
same,normalized growth,[51],0.926
same,normalized growth,[52],0.589
same,normalized growth,[53],0.91
same,normalized growth,[54],0.93
same,normalized growth,[55],0.647
same,normalized growth,[56],0.916
same,normalized growth,[57],0.778
same,normalized growth,[58],0.801
same,normalized growth,[59],0.78
same,normalized growth,[60],0.471 (active)
same,normalized growth,[61],0.926
same,normalized growth,[62],0.635 (active)
same,normalized growth,[63],0.621 (active)
same,normalized growth,[64],0.642 (active)
same,normalized growth,[65],0.919
same,normalized growth,[66],0.495 (active)
same,normalized growth,[67],0.923
same,normalized growth,[68],0.947
same,normalized growth,[69],0.938
same,normalized growth,[70],0.94
same,normalized growth,[71],0.912
Oc1c(Cl)cc(Cl)cc1/C=N\NC(=S)Nc1cc(C(F)(F)F)cc(C(F)(F)F)c1,normalized growth,[1],0.815 (active)
same,normalized growth,[2],0.899 (active)
same,normalized growth,[3],0.884 (active)
same,normalized growth,[4],0.888 (active)
same,normalized growth,[5],0.893 (active)
same,normalized growth,[6],0.889 (active)
same,normalized growth,[7],0.878 (active)
same,normalized growth,[8],0.922
same,normalized growth,[9],0.88 (active)
same,normalized growth,[10],0.811 (active)
same,normalized growth,[11],0.179 (active)
same,normalized growth,[12],0.894 (active)
same,normalized growth,[13],0.491 (active)
same,normalized growth,[14],0.886 (active)
same,normalized growth,[15],0.285 (active)
same,normalized growth,[16],0.158 (active)
same,normalized growth,[17],0.338 (active)
same,normalized growth,[18],0.611 (active)
same,normalized growth,[19],0.784 (active)
same,normalized growth,[20],0.853 (active)
same,normalized growth,[21],0.111 (active)
same,normalized growth,[22],0.857 (active)
same,normalized growth,[23],0.35 (active)
same,normalized growth,[24],0.132 (active)
same,normalized growth,[25],0.0943 (active)
same,normalized growth,[26],0.126 (active)
same,normalized growth,[27],0.103 (active)
same,normalized growth,[28],0.151 (active)
same,normalized growth,[29],0.121 (active)
same,normalized growth,[30],0.887 (active)
same,normalized growth,[31],0.136 (active)
same,normalized growth,[32],0.905
same,normalized growth,[33],0.128 (active)
same,normalized growth,[34],0.722 (active)
same,normalized growth,[35],0.118 (active)
same,normalized growth,[36],0.119 (active)
same,normalized growth,[37],0.166 (active)
same,normalized growth,[38],0.137 (active)
same,normalized growth,[39],0.12 (active)
same,normalized growth,[40],0.858 (active)
same,normalized growth,[41],0.132 (active)
same,normalized growth,[42],0.171 (active)
same,normalized growth,[43],0.12 (active)
same,normalized growth,[44],0.159 (active)
same,normalized growth,[45],0.116 (active)
same,normalized growth,[46],0.805 (active)
same,normalized growth,[47],0.157 (active)
same,normalized growth,[48],0.811 (active)
same,normalized growth,[49],0.673 (active)
same,normalized growth,[50],0.117 (active)
same,normalized growth,[51],0.789 (active)
same,normalized growth,[52],0.245 (active)
same,normalized growth,[53],0.858 (active)
same,normalized growth,[54],0.885 (active)
same,normalized growth,[55],0.114 (active)
same,normalized growth,[56],0.856 (active)
same,normalized growth,[57],0.139 (active)
same,normalized growth,[58],0.114 (active)
same,normalized growth,[59],0.217 (active)
same,normalized growth,[60],0.128 (active)
same,normalized growth,[61],0.56 (active)
same,normalized growth,[62],0.163 (active)
same,normalized growth,[63],0.171 (active)
same,normalized growth,[64],0.121 (active)
same,normalized growth,[65],0.891 (active)
same,normalized growth,[66],0.158 (active)
same,normalized growth,[67],0.893 (active)
same,normalized growth,[68],0.922
same,normalized growth,[69],0.905
same,normalized growth,[70],0.272 (active)
same,normalized growth,[71],0.621 (active)
